Results reported in ChEMBL document CHEMBL5308541, “MAIP: An Open-Source Tool to Enrich High-Throughput Screening Output and Identify Novel, Druglike Molecules with Antimalarial Activity” (ACS Med Chem Lett, 2023).
Hit rate of the full screen: of about 4,800 compounds, about 410 (8.5%) showed an effect of 50% or more. The entries come from a sample that favours strong results as a whole.

Test system: Plasmodium falciparum
Test: Confirmatory screen in NF54 pLDH assay, in single point, at 2uM, 72h
Format: functional, Erythrocyte
Conditions: timepoint 72 hour

Compared with CN(CCCn1ccnc1)c1ccnc2cc(Br)ccc12, COC(=O)c1cn(CCNc2ccnc3cc(Cl)ccc23)cc2c(O)nnc1-2 is higher in “% Inhibition” value: 98% for the first, 103% for the second.

First: Cc1cccc(Nc2ccnc(Nc3ccc(N4CCN(C)CC4)cc3)n2)c1
Second: Cc1ccn2cc(-c3ccc(N4CCC(NCc5cccnc5)CC4)cc3)nc2c1
The “% Inhibition” value of the first is lower: 99% for the first, 102% for the second.

First: CNc1nc(N2CCN(CC(=O)NC3CCCCC3)CC2)nc2ccccc12
Second: CN1CCN(CC2CCN(c3ccnc4ccccc34)CC2)CC1
The “% Inhibition” value of the first is lower: 26% for the first, 103% for the second.

Going from COc1ccc2c(N3CC[C@H](CN4CCCC4)C3)ccnc2c1 to COCCN1CC[C@H](CNC2CCN(c3ncc4ccc(F)cc4n3)CC2)C1, the “% Inhibition” value falls from 102% to 71%.

Going from Cn1cncc1[C@@H]1CNC[C@H]1CNC(=O)c1ccccc1NC1CCCCC1 to CCOc1cc(C(=O)NC2CCN(CC3CCCC3)CC2)cc(-c2ccccc2)c1OC, the “% Inhibition” value rises from 73% to 99%.

Compared with O=C(Nc1cnc2c(c1)COCC2)c1cc2c(OC(F)(F)F)cccc2[nH]1, Cc1ccc2nc(-c3cccc(NC(=O)c4ccc(OC(F)(F)F)c(Cl)c4)c3)[nH]c2n1 is lower in “% Inhibition” value: 102% for the first, 74% for the second.

Going from O[C@H]1CCN(Cc2ccccc2CNc2cccc(-n3ccnc3)n2)C1 to CCN1CCC[C@H](Nc2cccc(-n3ccnc3)n2)C1, the “% Inhibition” value falls from 101% to 32%.

First: O[C@H]1CCN(Cc2cccc(NCc3cn4ccnc4s3)c2)C1
Second: Cc1ccccc1-c1cccc(CNCCCN2CCC[C@H](O)C2)c1
The “% Inhibition” value of the first is higher: 45% for the first, 17% for the second.

Compared with OCCN1CCC(NCCc2cc(Cl)cc(Cl)c2)CC1, CCCN1CCC(Nc2cc(C)nc3ccccc23)CC1 is higher in “% Inhibition” value: 30% for the first, 89% for the second.

Going from CN1CCN(CCCCNC2CC3CCC(C2)N3Cc2ccccc2)CC1 (stereo not drawn) to CCN1CCN(c2ccccc2CNCCC2CCN(C)CC2)CC1, the “% Inhibition” value falls from 41% to 2%.

Compared with Nc1ccnc2ccc(-c3ccc(C(=O)NCC4CCOCC4)cc3)cc12, COc1ccc(-c2cncc(C(=O)NCC3CCN(CCN(C)C)CC3)c2)cc1 is lower in “% Inhibition” value: 102% for the first, 96% for the second.

First: O=C1C2CCCCC2C(c2c(-c3ccccc3)[nH]c3ccccc23)N1Cc1ccccc1 (stereo not drawn)
Second: c1ccc2c(Nc3ccc4[nH]cnc4c3)c3ccccc3nc2c1
The “% Inhibition” value of the first is lower: 33% for the first, 102% for the second.

Compared with COc1cc2nc(NCC3(N4CCN(C)CC4)CCCC3)cc(C)c2cc1OC, Cc1ccc2nc(NC[C@H]3CCN(C4CC4)C3)cc(C)c2c1 is lower in “% Inhibition” value: 103% for the first, 100% for the second.

Going from Cc1ccccc1-c1cccc(N2CCC(NCC3CCNCC3)CC2)c1 to Cc1cccc(N2CCC(NCc3cc(C)cc(CN4CCN(C)CC4)c3C)CC2)c1, the “% Inhibition” value falls from 100% to 84%.

Compared with Cc1ccc2[nH]c(CNC[C@@H](CO)C3CCC3)cc2c1C, OC[C@H](CNCc1cc2ccc(F)cc2[nH]1)c1ccccc1Cl is higher in “% Inhibition” value: 80% for the first, 82% for the second.

First: CNc1nc(C)c(-c2ccnc(Nc3cccc(S(C)(=O)=O)c3)n2)s1
Second: CNc1nc(C)cc(N[C@@H]2COc3ccccc3C2)n1
The “% Inhibition” value of the first is lower: 45% for the first, 89% for the second.

Compared with Nc1nc(NCC2CCN(CCc3ccccc3)CC2)cc([C@H]2C[C@@H](N)C2)n1, Cc1ccccc1CN1CCC(CNc2c3c(nc4ccccc24)CCC3)CC1 is higher in “% Inhibition” value: 26% for the first, 103% for the second.

Cc1cc(NC[C@H]2CN(CC(C)C)CCO2)c2ccccc2n1 and Cc1nc2ccc(Oc3ccccc3)cc2c(O)c1CN(C)C1CCN(C)CC1 are the same in “% Inhibition” value: 28% for the first, 28% for the second.

First: CC(C)CCOc1ccc2[nH]c(-c3cc(N4CCC[C@@H]4CS(C)(=O)=O)ccn3)cc2c1
Second: COc1ccc2cc(-c3cc(N)ccn3)[nH]c2c1
The “% Inhibition” value of the first is higher: 98% for the first, 89% for the second.

Going from COc1ccc2[nH]cc(-c3ccc(N)nc3)c2c1 to Nc1ccnc(-c2cccc3[nH]ccc23)c1, the “% Inhibition” value rises from -21% to 0%.

Going from COc1ccc2cc(NC(=O)c3cc(-c4c(C)nn(C)c4C)[nH]n3)cnc2c1 to COc1ccc2nc(C)cc(NCc3cccc(NC(=O)c4ccco4)c3)c2c1, the “% Inhibition” value rises from 81% to 105%.

First: Oc1cccc2c1CCC[C@@H]2NCc1ccc2occc2c1
Second: CN(C)CCN1CCC(CNCc2ccc3ncccc3c2)CC1
The “% Inhibition” value of the first is higher: 55% for the first, 29% for the second.

First: CN(C)C1CCN(CCN[C@H]2CCc3ccc(F)cc32)CC1
Second: Cc1cc(F)ccc1N1CCC(NCCCNc2cccnc2)CC1
The “% Inhibition” value of the first is higher: 97% for the first, -2% for the second.

First: O[C@H](COc1ccccc1CNCc1cc(-c2ccccc2)[nH]n1)CN1CCCCC1
Second: CN(C[C@H](O)COc1ccccc1CN1CCC(c2ccncc2)CC1)C1CCCCC1
The “% Inhibition” value of the first is higher: 103% for the first, 84% for the second.

First: CCN1CCN(C[C@@H](C)CNCc2cc(-c3ccccc3)ccc2OC)CC1
Second: CCN1CCN(c2ccc(CNCc3cccc(O)c3)cc2F)CC1
The “% Inhibition” value of the first is lower: -4% for the first, 85% for the second.

First: Cc1nc(N2CCN(C)CC2)cc(N2CCN(S(=O)(=O)c3ccccc3C(F)(F)F)CC2)n1
Second: Cc1cnccc1N1CCCN(Cc2ccccc2OCCN2CCN(C)CC2)CC1
The “% Inhibition” value of the first is lower: 56% for the first, 102% for the second.

First: O=C(NCc1ccc(N2CCNCC2)c(F)c1)c1ccc(-c2noc(C(F)(F)F)n2)cc1
Second: O=C(NCCNc1ccnc2ccncc12)c1ccc(C(F)(F)F)cc1
The “% Inhibition” value of the first is higher: 54% for the first, 43% for the second.

Going from FC(F)(F)c1ccc(-c2c(-c3ccccc3)ncn2Cc2ncn[nH]2)cc1 to C[C@H](Nc1nc(N)c2ccccc2n1)c1cccc(-n2cncn2)c1, the “% Inhibition” value rises from 7% to 29%.

Compared with Cc1cnccc1NCCNCc1cccc(OCCCCN2CCOCC2)c1, Cc1cnccc1NCCNCc1cnc(N2CCCCC2)nc1 is lower in “% Inhibition” value: 95% for the first, 62% for the second.

Going from CCCN1CCC(N2CC(c3cccnc3)C(c3nc(C4CCCC4)no3)C2)CC1 (stereo not drawn) to CCN1CCC(N2CCC(C(=O)NCCc3ccc(OC(F)(F)F)cc3)CC2)CC1, the “% Inhibition” value rises from 10% to 53%.

Going from OCC1CCCN1CCCCNC1CC2(CCC2)Oc2ccccc21 (stereo not drawn) to O=C(CCc1nnc(-c2ccc(-c3ccccc3)cc2)o1)NC[C@@H]1CCCN2CCCC[C@H]12, the “% Inhibition” value rises from -5% to 86%.

Going from COc1ccc2c(O)c(Br)c(C)nc2c1 to COc1ccc2nc3cc(Cl)ccc3c(O)c2c1, the “% Inhibition” value falls from 72% to 39%.

Compared with Cc1nc(-c2ccccn2)nc(NC2CCN(CC(F)F)CC2)c1C, CCCN(CCN1CCN(CC)CC1)c1nc(-c2ccccn2)nc2c1CCC2 is lower in “% Inhibition” value: 24% for the first, 10% for the second.

Compared with CCCC(=O)NC1COCC1Cc1ccncc1 (stereo not drawn), c1ccc2c(CNCCC3CCN(c4ccncc4)CC3)csc2c1 is higher in “% Inhibition” value: 86% for the first, 95% for the second.

First: FC(F)(F)c1ccc(N2CCC[C@H](NC3CCN(Cc4ccco4)CC3)C2)nc1
Second: c1ccc(-c2ccnc(C3CCN(CC45CNCC4C5)CC3)n2)cc1 (stereo not drawn)
The “% Inhibition” value of the first is lower: 38% for the first, 96% for the second.

First: CCc1cc(Nc2ccc(N3CCOCC3)nc2)nc(-c2ccncc2)n1
Second: CCc1cc(NCCc2nc3cc(F)ccc3[nH]2)nc(-c2ccccn2)n1
The “% Inhibition” value of the first is higher: 42% for the first, 9% for the second.

Compared with O=C(NC1CCN(CCOc2ccc(Cl)cc2)CC1)c1c[nH]c2ccncc2c1=O, O=C1CN(C(=O)c2ccnc3ccccc23)CCN1Cc1ccccc1F is lower in “% Inhibition” value: 100% for the first, 63% for the second.

Going from O[C@@H](CNCc1cc2cc(Cl)c(Cl)cc2[nH]1)c1ccc(F)cc1 to Cc1ocnc1CNC[C@H](O)c1ccc(Cl)c(Cl)c1, the “% Inhibition” value rises from 80% to 97%.

First: Cc1cc(N2CCC(N(C)Cc3cc(-c4ccccc4)n[nH]3)CC2)nc(N)n1
Second: CN1CCC(N(C)C[C@H](Nc2ncnc3ccccc23)c2ccccc2)CC1
The “% Inhibition” value of the first is lower: 52% for the first, 102% for the second.

Going from CN(CCCc1cc(-c2ccc(F)cc2)n[nH]1)CC1CCNCC1 to Fc1ccc(-n2cc(CNCCC3CCN(c4ccncc4)CC3)cn2)cc1, the “% Inhibition” value rises from 17% to 102%.

Compared with N#Cc1cccc(Cl)c1N1CCC(N2CCCC2)CC1, Cc1ccc(-c2cc(C(=O)NC3CCN(C4CCN(C)CC4)CC3)n[nH]2)cc1C is higher in “% Inhibition” value: 38% for the first, 102% for the second.

First: COCCNc1nc(N[C@@H](C)c2ccccc2)c2ccccc2n1
Second: CN([C@@H](c1ccccc1)c1ccccc1Br)S(=O)(=O)c1c[nH]c2ncccc12
The “% Inhibition” value of the first is higher: 92% for the first, 67% for the second.

Going from NCC1(O)CCN(c2ccnc3cc(F)c(Cl)cc23)CC1 to Cc1c(CN2CCC(O)(Cn3ccnc3)CC2)[nH]c2c(Cl)cccc12, the “% Inhibition” value rises from 97% to 99%.

Going from CCc1oc2ccccc2c1CNC[C@H](O)c1ccc(Cl)cc1 to COCCN1CCC[C@H](CNCc2cnn(-c3ccc4ccccc4c3)c2)C1, the “% Inhibition” value falls from 99% to 13%.

Going from CC(C)c1ccc(CN2CCC[C@@](O)(CNCCN3CCNCC3)C2=O)cc1 to O=C(NCc1ccc(OC(F)(F)F)cc1)N(CCN1CCCC1)[C@H]1CCCNC1, the “% Inhibition” value rises from 29% to 33%.

Compared with COc1cc2nc(-c3ccc(F)c4cccnc34)nc(N)c2cc1OC, Cc1sc2nc(-c3ccccn3)nc(NCCc3nccn3C)c2c1-c1ccccc1 is lower in “% Inhibition” value: 102% for the first, 65% for the second.

Going from Cc1cc(C)c(CN2CCN(C)CC2)cc1CNCCCn1ccnc1C to Cc1cnccc1NCCNCc1ccc(OC(C)C)c(Cl)c1, the “% Inhibition” value rises from 44% to 84%.

Compared with Clc1ccc2[nH]c3c(c2c1)CCCC3NC1CCN(C2CCOC2)CC1 (stereo not drawn), CN1CCC(N2CCC(NC(=O)c3ccc(S(=O)(=O)N(C)C4CCCCC4)cc3)CC2)CC1 is lower in “% Inhibition” value: 96% for the first, 39% for the second.

Compared with CNc1nc(N[C@H]2CCCN(Cc3ccc(Cl)cc3)C2)nc2c1CCC2, c1ccc(-c2nc3c(c(NCCNc4ncccn4)n2)CCC3)nc1 is lower in “% Inhibition” value: 100% for the first, 23% for the second.

First: Nc1ccc(Nc2ccc(F)cc2)c2ccncc12
Second: O=C(Nc1cncnc1N1CCCC1)c1cc(F)cc2[nH]cnc12
The “% Inhibition” value of the first is higher: 70% for the first, -8% for the second.

Going from CN(C[C@H](O)COc1cccc(CNCCCOc2cccnc2)c1)C1CCCCC1 to CN(C)C1(CNc2nc(C(F)(F)F)nc3cc(F)ccc23)CCCCCC1, the “% Inhibition” value rises from 44% to 57%.

CN(C)C1(CNc2nc(C(F)(F)F)nc3cc4c(cc23)OCO4)CCCCCC1 was tested, and the “% Inhibition” value was 49%.
